Data on eleven molecules can be found in PubChem BioAssay (NCATS).

The nature of assay [1]: qHTS of pediatric cancer cell lines to identify multiple opportunities for drug repurposing: Primary screen for BT-37 cells (AID 1347094). An outline of the steps:
(§1)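 Cells seeded at 500-1,000 cells/well in growth media, rested 5 hours at 37 degrees C, 5% CO2, then dosed; MIPE compounds at 11-point (from 0.78 nM) and NPC at 8-point (from 0.59 nM) final concentrations. Viability by CellTiter-Glo luminescence after 48 hours.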
(In general: qHTS replaces the single test concentration by a dilution series.)

Assay [2] can be described thus: qHTS of pediatric cancer cell lines to identify multiple opportunities for drug repurposing: Primary screen for NB-EBc1 cells (AID 1347095). An outline of the steps: as §1
A short description of assay [3]: qHTS of pediatric cancer cell lines to identify multiple opportunities for drug repurposing: Primary screen for U-2 OS cells (AID 1347096). Also: nearly all actives have a fitted effect of over 50% in size. An outline of the steps:
(§2)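 Cells (500-1,000/well) rested 5 h, then received compounds for 48 h; metabolically active cells were measured by CellTiter-Glo luminescence. Final concentrations spanned up to 46 µM (MIPE, 11-point) or 0.59 nM-46 µM (NPC, 8-point) in primary screens, 11-point in follow-ups.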

Assay [4] in a line: qHTS of pediatric cancer cell lines to identify multiple opportunities for drug repurposing: Primary screen for Saos-2 cells (AID 1347097). Also: nearly all actives have a fitted effect of over 40% in size. In short, it runs like this: as §1
The nature of assay [5]: qHTS of pediatric cancer cell lines to identify multiple opportunities for drug repurposing: Primary screen for SK-N-SH cells (AID 1347098). Also: nearly all actives have a fitted effect of over 65% in size. An outline of the steps:
as §2

The nature of assay [6]: qHTS of pediatric cancer cell lines to identify multiple opportunities for drug repurposing: Primary screen for NB1643 cells (AID 1347099). Also: nearly all actives have a fitted effect of over 50% in size. In short, it runs like this: as §1
Assay [7] in a line: qHTS of pediatric cancer cell lines to identify multiple opportunities for drug repurposing: Primary screen for LAN-5 cells (AID 1347100). An outline of the steps:
as §2

Assay [8] in a line: qHTS of pediatric cancer cell lines to identify multiple opportunities for drug repurposing: Primary screen for BT-12 cells (AID 1347101). Also: nearly all actives have a fitted effect of over 25% in size. An outline of the steps:
as §2

Assay [9] is described as follows: qHTS of pediatric cancer cell lines to identify multiple opportunities for drug repurposing: Primary screen for OHS-50 cells (AID 1347103). Also: nearly all actives have a fitted effect of over 40% in size. An outline of the steps:
as §2

Assay [10] is described as follows: qHTS of pediatric cancer cell lines to identify multiple opportunities for drug repurposing: Primary screen for MG 63 (6-TG R) cells (AID 1347105). Also: nearly all actives have a fitted effect of over 50% in size. An outline of the steps:
as §1

Assay [11] can be described thus: qHTS of pediatric cancer cell lines to identify multiple opportunities for drug repurposing: Primary screen for Rh18 cells (AID 1347102). Also: nearly all actives have a fitted effect of over 65% in size. In short, it runs like this:
as §2

The nature of assay [12]: qHTS of pediatric cancer cell lines to identify multiple opportunities for drug repurposing: Primary screen for RD cells (AID 1347104). Also: nearly all actives have a fitted effect of over 55% in size. In short, it runs like this:
as §1

Assay [13] is described as follows: qHTS of pediatric cancer cell lines to identify multiple opportunities for drug repurposing: Primary screen for control Hh wild type fibroblast cells (AID 1347106). Also: nearly all actives have a fitted effect of over 55% in size. An outline of the steps:
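Cells (500-1,000/well) in growth media were settled 5 h at 37 degrees C, then given compounds for 48 h. Viability was read as CellTiter-Glo luminescence. Primary runs used MIPE at 11 points (0.78 nM-46 µM) and NPC at 8 points (0.59 nM-46 µM); follow-ups used 11 points.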

Assay [14] in a line: qHTS of pediatric cancer cell lines to identify multiple opportunities for drug repurposing: Primary screen for Rh30 cells (AID 1347107). Also: nearly all actives have a fitted effect of over 75% in size. An outline of the steps:
as §2

Assay [15] in a line: qHTS of pediatric cancer cell lines to identify multiple opportunities for drug repurposing: Primary screen for Rh41 cells (AID 1347108). Also: nearly all actives have a fitted effect of over 70% in size. An outline of the steps:
as §1

A short description of assay [16]: qHTS of pediatric cancer cell lines to identify multiple opportunities for drug repurposing: Confirmatory screen for NB1643 cells (AID 1347109). Also: nearly all actives have a fitted effect of over 45% in size. In short, it runs like this:
as §2

Assay [17] in a line: qHTS of pediatric cancer cell lines to identify multiple opportunities for drug repurposing: Confirmatory screen for A673 cells (AID 1347110).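 Also: cells exposed to compound for 48 h before the viability read; nearly all actives have a fitted effect of over 65% in size.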 In short, it runs like this: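 A673 cells seeded at 500-1,000 cells/well, rested 5 h, then dosed; primary MIPE 11-point (0.78 nM to 46 µM), NPC (0.59 nM to 46 µM); confirmatory 11-point. CellTiter-Glo luminescence after 48 h.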
Assay [18] in a line: qHTS of pediatric cancer cell lines to identify multiple opportunities for drug repurposing: Confirmatory screen for SK-N-MC cells (AID 1347111).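 Also: cells exposed to compound for 48 h before the readout; nearly all actives have a fitted effect of over 70% in size.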 In short, it runs like this: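 Seed 500-1,000 cells/well; rest 5 h at 37 degrees C. Pin-transfer compounds, 11-point titration. Incubate 48 h. Add CellTiter-Glo, 15 min RT, read luminescence.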
Assay [19] can be described thus: qHTS of pediatric cancer cell lines to identify multiple opportunities for drug repurposing: Confirmatory screen for BT-12 cells (AID 1347112). Also: nearly all actives have a fitted effect of over 55% in size. An outline of the steps:
as §2

Assay [20] in a line: qHTS of pediatric cancer cell lines to identify multiple opportunities for drug repurposing: Confirmatory screen for LAN-5 cells (AID 1347113). Also: nearly all actives have a fitted effect of over 65% in size. In short, it runs like this:
as §2

Results filed as inconclusive are left out. Values without a mark were called inactive. Calls of active or inactive are those of the source. Calls follow the shape of the dose curve; as a rule, active = well fitted curve in the direction sought with a large enough effect; inconclusive = small, poorly fitted or top-dose-only effect, or another doubt; inactive = no such curve, though single readings can be large; an effect the other way counts as inactive or inconclusive. Residues, ends and D or L forms follow the SMILES beside them. *: point of attachment. Cbz = O=C(OCc1ccccc1)*
Potency is read from the fitted curve at half-maximal effect.

As to `O=c1c(O)c(-c2ccc(O)c(O)c2)oc2cc(O)ccc12`, the Potency was 24.3 µM (active) in assay [1]; 23.5 µM (active) in assay [2]; 16.6 µM (active) in assay [4]; 27.1 µM (active) in assay [5]; 20.9 µM (active) in [6]; 16.6 µM (active) in [7]. The Potency in assay [8] is 27.3 µM (active); in assay [9], 21.7 µM (active). Also, the Potency entry in assay [3] and in assay [10] was “inactive” in each case.
Regarding `COc1cc(OC)cc(-c2ccc3ncc4ccc(=O)n(-c5ccc(N6CCNCC6)c(C(F)(F)F)c5)c4c3c2)c1`, the Potency was 15.3 µM (active) in assay [1]; 3.72 µM (active) in [2]; 14.8 µM (active) in assay [3]; 13.2 µM (active) in [4]; 7.64 µM (active) in [5]; 11.8 µM (active) in assay [6]. Further, the Potency in assay [8] was 19.3 µM (active); in [11], 14.8 µM (active); in assay [9] it was 4.32 µM (active); in assay [12], 8.33 µM (active); in [10], 14.8 µM (active); in assay [13], 20.9 µM (active). The Potency in assay [14] is 16.6 µM (active); in [15] it was 3.72 µM (active).
With `CC(C)C[C@@H](C=O)NC(=O)[C@H](CC(C)C)NC(=O)[C@H](CC(C)C)NC(=O)OCc1ccccc1` (Cbz-Leu-Leu-Leu-aldehyde), the Potency in assay [1] is 0.863 µM (active); in assay [2], 0.166 µM (active); in assay [3], 0.935 µM (active); in assay [4] it was 0.743 µM (active); in [5] it was 0.857 µM (active); in assay [6], 0.372 µM (active). The Potency was 1.53 µM (active) in assay [8]; 1.32 µM (active) in [11]; 0.685 µM (active) in assay [9]; 0.662 µM (active) in [12]; 0.372 µM (active) in assay [10]; 2.96 µM (active) in assay [13]. Also, the Potency in assay [15] was 1.48 µM (active); in assay [16] it was 1.17 µM (active); in assay [17], 1.17 µM (active); in assay [18] it was 0.369 µM (active); in assay [19] it was 1.17 µM (active); in assay [20], 1.04 µM (active).
As to `C[N+]1(C)[C@@H]2C[C@@H](OC(=O)C(O)(c3cccs3)c3cccs3)C[C@H]1[C@@H]1O[C@@H]12`, the Potency entry in assay [1], in [2], in assay [3], in [4], in assay [5] and in [6] was “inactive” throughout. Also, the Potency entry in assay [7], in assay [8], in [9], in assay [12], in [10] and in assay [13] was “inactive” throughout. Also, in [15], the Potency entry was “inactive”.
As to `CC(=O)N[C@@H]1[C@H](O[C@@H]2c3ccc(c(Cl)c3)Oc3cc4cc(c3O[C@H]3O[C@H](CO)[C@@H](O)[C@H](O)[C@H]3NC(=O)CCCCCCCC(C)C)Oc3ccc(cc3Cl)C[C@H]3NC(=O)[C@H](N)c5ccc(O)c(c5)Oc5cc(O)cc(c5)[C@H](NC3=O)C(=O)N[C@H]4C(=O)N[C@H]3C(=O)N[C@@H]2C(=O)N[C@@H](C(=O)O)c2cc(O)cc(O[C@H]4O[C@H](CO)[C@@H](O)[C@H](O)[C@H]4O)c2-c2cc3ccc2O)O[C@H](CO)[C@@H](O)[C@@H]1O`, the Potency result in assay [1], in assay [2], in assay [3], in assay [4], in assay [5] and in [6] was “inactive” each time. In addition, the Potency result in assay [11], in assay [9], in assay [12], in [10], in assay [13] and in [14] was “inactive” each time. Besides, the Potency entry in assay [15] was “inactive”.
With `NC(=O)c1cccc(-c2cccc(OC(=O)NC3CCCCC3)c2)c1`, the Potency entry in assay [1], in [2], in [3], in assay [4], in assay [5] and in assay [6] was “inactive” in each case. Besides, the Potency result in [8], in assay [11], in assay [9], in assay [12], in [10] and in assay [13] was “inactive” throughout. In addition, in assay [15], the Potency entry is “inactive”.
For `NC(=O)Nc1sc(-c2ccc(F)cc2)cc1C(N)=O`, the Potency was 0.685 µM (active) in [1]; 0.469 µM (active) in assay [2]; 4.69 µM (active) in [3]; 2.35 µM (active) in [4]; 5.41 µM (active) in assay [5]; 4.69 µM (active) in assay [6]. In addition, the Potency is 5.26 µM (active) in assay [11]; 0.432 µM (active) in assay [9]; 1.66 µM (active) in [12]; 0.59 µM (active) in assay [10]; 6.62 µM (active) in assay [14]; 1.05 µM (active) in assay [15]. Further, the results for the Potency in assay [17] and in assay [18] were 6.57 µM (active) and 8.27 µM (active), respectively. Moreover, the Potency entry in assay [13] and in [19] was “inactive” throughout.
As to `O=C(O)CCCCCC(=O)NN=C1CCCC1`, the Potency result in assay [1], in assay [2], in assay [3], in [4], in assay [6] and in assay [7] was “inactive” in each case. Also, the Potency result in assay [8], in assay [11], in [12], in [10], in assay [13] and in [15] was “inactive” throughout.
Regarding `c1cc(N[C@@H]2CCNC2)nc(-c2cnc3ccc(-c4cn[nH]c4)cn23)c1`, the Potency is 19.3 µM (active) in [1]; 18.7 µM (active) in assay [4]; 24.1 µM (active) in [5]; 11.8 µM (active) in assay [7]; 17.2 µM (active) in [8]; 20.9 µM (active) in assay [11]. Also, the Potency in assay [9] was 19.3 µM (active); in assay [12], 16.6 µM (active); in assay [13], 23.5 µM (active); in [15], 16.6 µM (active). In addition, the Potency entry in assay [2], in assay [3] and in assay [14] was “inactive” throughout.
Turning to `CC(C)C[C@H](NC(=O)[C@@H](NC(=O)c1cccc(-c2ccccc2)n1)[C@@H](C)O)B(O)O`, the Potency was 0.0968 µM (active) in assay [1]; 0.0833 µM (active) in [2]; 0.148 µM (active) in [3]; 5.9 µM (active) in [4]; 0.0743 µM (active) in [6]; 0.0685 µM (active) in assay [8]. The Potency in assay [11] is 0.0469 µM (active); in assay [9], 0.432 µM (active); in assay [12] it was 0.118 µM (active); in assay [10], 0.0296 µM (active); in assay [13], 0.209 µM (active); in assay [14] it was 0.372 µM (active). The Potency in assay [15] was 0.0935 µM (active); in [16] it was 0.0827 µM (active); in assay [17] it was 0.0737 µM (active); in assay [18], 0.0147 µM (active); in assay [19], 0.0827 µM (active); in [20] it was 0.0369 µM (active).
In the case of `Nc1nc(=O)n([C@H]2CSC(CO)O2)cc1F` (some centres not stated), the Potency entry in assay [1], in assay [2], in assay [3], in assay [4], in assay [6] and in assay [7] was “inactive” each time. For the same molecule, the Potency entry in assay [8], in [12], in assay [10], in [13], in [14] and in assay [15] was “inactive” throughout.
